PubChem BioAssay
Records with an inconclusive call do not appear. Active and inactive are the calls of the source. Unless noted, cut-off not given; nearly all actives show AC50 up to about 26 µM.

What was measured:
[1] = viability loss in pontine glioma line – cell-based, SU-DIPG-XVII, MIPE5.0, CellTiter-Glo, qHTS, dose response (AID 1347060); settings: CellTiter-Glo ATP luminescence;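 on AC50: cells exposed to compound for 48 hours before viability readout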
[2] = viability loss in pontine glioma line – cell-based, SU-DIPG-XIII, MIPE4.0, CellTiter-Glo, qHTS, dose response (AID 1347061; cut-off not given, nearly all actives have AC50 up to about 37 µM;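 further: cells exposed to compound for 48 hours before readout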); settings: CellTiter-Glo ATP luminescence
[3] = viability loss in pontine glioma line – cell-based, SU-DIPG-IV, MIPE4.0, CellTiter-Glo, qHTS, dose response (AID 1347063; cut-off not given, nearly all actives have AC50 up to about 30 µM;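 further: compound exposure lasted 48 hours before the viability readout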); settings: CellTiter-Glo ATP luminescence
[4] = viability loss in pontine glioma line – cell-based, SU-DIPG-XIII, MIPE5.0, CellTiter-Glo, qHTS, dose response (AID 1347064; cut-off not given, nearly all actives have AC50 up to about 23 µM;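 on AC50: cells exposed to compound for 48 hours before the viability read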); settings: CellTiter-Glo ATP luminescence
[5] = viability loss in pontine glioma line – cell-based, SU-DIPG-XXV, MIPE5.0, CellTiter-Glo, qHTS, dose response (AID 1347065); settings: CellTiter-Glo ATP luminescence;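 further: cells exposed to compound for 48 hours before ATP readout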
[6] = growth inhibition of DIPG cells – cell-based, MIPE5.0 library, qHTS (AID 1347068; cut-off not given, nearly all actives have IC50 up to about 30 µM;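 on IC50: cells exposed to compound for 48 hours before viability readout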); settings: SU-DIPG-XXV viability
[7] = viability loss with induced miR-34 in A549 – imaging, A549 dox-inducible miR-34, nuclei and caspase counts, primary screen (AID 1347080;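 active means compounds whose cell count with miR-34 switched on is under 0.7 times the count with it off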); settings: A549 miR-34 inducible, Hoechst nuclei count, 48 h
[8] = compounds altering HSF1 focus formation in cells – imaging, Selleck Cancer Library (AID 1347162; in the data active means plate-normalised HSF1 focus index below about 0.46); settings: human cells, HSF1 nuclear foci imaging, at 10 µM; SSMD: measured here: HSF1 foci SSMD mean; cell count: measured here: cell number; plate-normalised HSF1 focus index: stronger effect = lower value
[9] = MELAS cybrid and Rieske KO viability enhancers – cell-based, MELAS cybrids, Rieske KO mouse fibroblasts, CellTiter-Glo, primary screen (AID 1508586;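 active means mean z-score across replicates of 1.96 or higher in either the MELAS or the Rieske mutant cell line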;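 further: z relative to plate mean and SD of compound and empty wells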); settings: low glucose
[10] = P. berghei load reduction in hepatocytes – cell-based, HepG2, luciferase luminescence, HepG2 viability, primary screen (AID 624349; in the data active means parasite load remaining mostly below about 12%, no sharp cut-off; inactive means mostly above about 10%;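 further: 100% = mean of DMSO negative control wells on the same plate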); settings: P. berghei liver stage in HepG2, luciferase luminescence, concentration not given here; parasite load remaining: stronger effect = lower value; viability: measured here: HepG2 viability without parasites
[11] = growth inhibition of DIPG cells – cell-based, MIPE4.0 library, CellTiter-Glo luminescence, qHTS (AID 1347066; cut-off not given, nearly all actives have AC50 up to about 30 µM;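 further: cells exposed to compound for 48 hours before readout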); settings: SU-DIPG-VI viability, CellTiter-Glo ATP luminescence
[12] = JHH-DIPG-1 glioma cell viability, MIPE5.0 library, CellTiter-Glo luminescence, qHTS (AID 1347067); settings: JHH-DIPG-1 glioma viability, CellTiter-Glo ATP luminescence;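 further: cells exposed to compound for 48 hours before readout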
[13] = drug combination growth inhibition, ovarian cancer – cell-based, oncology-focused library, rucaparib conditional, profiling panel (AID 1508598;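 active means normalized viability below 100% at a tested concentration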); settings: patient-derived ovarian cancer cells, CellTiter-Glo viability, 144 h, stronger effect = lower value
[14] = stronger effect = lower value, cell number ratio, induced over uninduced
[15] = measured here: relative caspase fold change +Dox/-Dox
[16] = measured here: total cells with miR-34 induction, stronger effect = lower value
[17] = measured here: total cells without miR-34 induction
[18] = MELAS cybrid survival, CellTiter-Glo 48 h, stronger effect = higher value
[19] = Rieske KO mouse fibroblast survival, CellTiter-Glo 72 h

COc1cc(Nc2ncc(F)c(Nc3ccc4c(n3)N(COP(=O)(O)O)C(=O)C(C)(C)O4)n2)cc(OC)c1OC
active: AC50 [1] 1.05 µM | AC50 [2] 1.87 µM | AC50 [3] 3.32 µM | AC50 [4] 3.72 µM | AC50 [5] 3.72 µM | IC50 [6] 4.68 µM
7320: cell count [8]
-0.181: z-score [9, 19]
inactive: fold change [7, 14] 0.857 | plate-normalised HSF1 focus index [8] 0.825 | z-score [9, 18] -0.637
0.912: fold change [7, 15]
1024: cell count [7, 16]
-2.78: SSMD [8]
1190: cell count [7, 17]

CC(=O)OC1C(C)OC(Oc2c(-c3ccc(O)cc3)oc3cc(O)cc(O)c3c2=O)C(O)C1OC(C)=O (centres undefined)
active: AC50 [3] 20.9 µM
inactive: parasite load remaining [10] 29.8% | outcome [1] | outcome [2]
85%: viability [10]

CC#CCn1c(N2CCC[C@@H](N)C2)nc2c1c(=O)n(Cc1nc(C)c3ccccc3n1)c(=O)n2C
inactive: outcome [1] | outcome [2] | outcome [4] | outcome [5] | outcome [11] | outcome [12] | outcome [6]

CC1(C)CCC(CN2CCN(c3ccc(C(=O)NS(=O)(=O)c4ccc(NCC5CCOCC5)c([N+](=O)[O-])c4)c(Oc4cnc5[nH]ccc5c4)c3)CC2)=C(c2ccc(Cl)cc2)C1
active: AC50 [1] 18.6 µM | AC50 [3] 10.5 µM | AC50 [5] 0.417 µM | AC50 [11] 7.43 µM | AC50 [12] 13.2 µM
inactive: outcome [2] | outcome [6] | fold change [7, 14] 1.1 | z-score [9, 18] -0.355
5370: cell count [7, 16]
0.0474: z-score [9, 19]
0.349: fold change [7, 15]
4860: cell count [7, 17]

Cc1ccc(S(=O)(=O)Nc2cc(Cl)ccc2C(=O)Nc2nc(-c3ccccc3)cs2)cc1
active: AC50 [1] 7.42 µM | AC50 [2] 10.5 µM | AC50 [3] 16.6 µM | AC50 [5] 8.33 µM | AC50 [11] 5.26 µM | AC50 [12] 1.05 µM

Cc1c[nH]c(/C=C2\C(=O)Nc3ccccc32)c1CCC(=O)O
active: AC50 [1] 14.8 µM | AC50 [2] 5.9 µM | AC50 [5] 10.5 µM | AC50 [12] 16.6 µM
inactive: outcome [11]

C[C@]12CC[C@@H]3c4ccc(O)cc4CC[C@H]3[C@@H]1[C@@H](O)[C@@H](O)[C@@H]2O
inactive: outcome [1] | outcome [2] | outcome [3] | outcome [11] | outcome [12] | outcome [6]

CN[C@@H](C)C(=O)N[C@H]1CCCC[C@H]2CC[C@@H](C(=O)N[C@@H](c3ccccc3)c3cn(CCCCc4ccc(CCCCn5cc([C@@H](NC(=O)[C@@H]6CC[C@@H]7CCCC[C@H](NC(=O)[C@H](C)NC)C(=O)N76)c6ccccc6)nn5)cc4)nn3)N2C1=O
inactive: outcome [1] | outcome [2] | outcome [4] | outcome [11] | outcome [12]

Nc1nc(=O)n([C@H]2C[C@H](O)[C@@H](CO)O2)cc1F
inactive: outcome [1] | outcome [2] | outcome [3] | outcome [5] | outcome [11] | outcome [12] | outcome [6]

CO[C@H]1C[C@@H]2CC[C@@H](C)[C@@](O)(O2)C(=O)C(=O)N2CCCC[C@H]2C(=O)O[C@H]([C@H](C)C[C@@H]2CC[C@@H](OP(C)(C)=O)[C@H](OC)C2)CC(=O)[C@H](C)/C=C(\C)[C@@H](O)[C@@H](OC)C(=O)[C@H](C)C[C@H](C)/C=C/C=C/C=C/1C
active: AC50 [1] 18.6 µM | AC50 [3] 23.5 µM | AC50 [5] 16.6 µM | AC50 [12] 20.9 µM
inactive: outcome [2]

C/C=C/C[C@@H](C)C(=O)[C@H]1C(=O)N[C@@H](C(C)C)C(=O)N(C)CC(=O)N(C)[C@@H](CC(C)C)C(=O)N[C@@H](C(C)C)C(=O)N(C)[C@@H](CC(C)C)C(=O)N[C@@H](C)C(=O)N[C@H](C)C(=O)N(C)[C@@H](CC(C)C)C(=O)N(C)[C@@H](CC(C)C)C(=O)N(C)[C@@H](C(C)C)C(=O)N1C
active: AC50 [1] 8.11 µM | AC50 [2] 18.7 µM | AC50 [5] 5.74 µM

O=C(Nc1ccc(Oc2ccnc3[nH]ccc23)c(F)c1)c1cccn(-c2ccc(F)cc2)c1=O
inactive: outcome [1] | outcome [2] | outcome [4] | outcome [5] | outcome [11] | outcome [12] | outcome [6]

NC(=O)c1c(OCc2c(F)cc(Br)cc2F)nsc1NC(=O)NCCCCN1CCCC1
active: AC50 [1] 4.68 µM | AC50 [2] 6.62 µM | AC50 [4] 3.32 µM | AC50 [5] 3.32 µM | AC50 [12] 18.6 µM | IC50 [6] 23.5 µM

CO[C@@H](C(=O)N1Cc2[nH]nc(NC(=O)c3ccc(N4CCN(C)CC4)cc3)c2C1)c1ccccc1
1.91: SSMD [8]
6850: cell count [8]
inactive: outcome [11] | plate-normalised HSF1 focus index [8] 1.1 | viability ([13]; at 0.000305 µM, OCI-C5x cells, with rucaparib 10 µM, 100% = cells with rucaparib alone) 122% | viability ([13]; at 0.00122 µM, OCI-C5x cells, with rucaparib 10 µM, 100% = cells with rucaparib alone) 113% | viability ([13]; at 0.00122 µM, OCI-C5x cells, without rucaparib) 106% | viability ([13]; at 0.00488 µM, OCI-C5x cells, without rucaparib) 104% | viability ([13]; at 1.25 µM, OCI-C5x cells, without rucaparib) 112%
active: AC50 [1] 0.525 µM | AC50 [2] 1.87 µM | AC50 [4] 1.05 µM | AC50 [5] 0.372 µM | viability ([13]; at 0.000305 µM, OCI-C5x cells, without rucaparib) 95% | viability ([13]; at 0.000305 µM, OCI-P5x cells, with rucaparib 20 µM, 100% = cells with rucaparib alone) 88.8% | viability ([13]; at 0.000305 µM, OCI-P5x cells, without rucaparib) 84.6% | viability ([13]; at 0.00122 µM, OCI-P5x cells, with rucaparib 20 µM, 100% = cells with rucaparib alone) 89.5% | viability ([13]; at 0.00122 µM, OCI-P5x cells, without rucaparib) 84.3% | viability ([13]; at 0.00488 µM, OCI-C5x cells, with rucaparib 10 µM, 100% = cells with rucaparib alone) 96% | viability ([13]; at 0.00488 µM, OCI-P5x cells, with rucaparib 20 µM, 100% = cells with rucaparib alone) 91.4% | viability ([13]; at 0.00488 µM, OCI-P5x cells, without rucaparib) 88.2% | viability ([13]; at 0.0195 µM, OCI-C5x cells, with rucaparib 10 µM, 100% = cells with rucaparib alone) 96.4% | viability ([13]; at 0.0195 µM, OCI-C5x cells, without rucaparib) 81% | viability ([13]; at 0.0195 µM, OCI-P5x cells, with rucaparib 20 µM, 100% = cells with rucaparib alone) 95.5% | viability ([13]; at 0.0195 µM, OCI-P5x cells, without rucaparib) 93.2% | viability ([13]; at 0.0781 µM, OCI-C5x cells, with rucaparib 10 µM, 100% = cells with rucaparib alone) 57.5% | viability ([13]; at 0.0781 µM, OCI-C5x cells, without rucaparib) 79.9% | viability ([13]; at 0.0781 µM, OCI-P5x cells, with rucaparib 20 µM, 100% = cells with rucaparib alone) 91.5% | viability ([13]; at 0.0781 µM, OCI-P5x cells, without rucaparib) 73.7% | viability ([13]; at 0.313 µM, OCI-C5x cells, with rucaparib 10 µM, 100% = cells with rucaparib alone) 66.2% | viability ([13]; at 0.313 µM, OCI-C5x cells, without rucaparib) 89.6% | viability ([13]; at 0.313 µM, OCI-P5x cells, with rucaparib 20 µM, 100% = cells with rucaparib alone) 75.2% | viability ([13]; at 0.313 µM, OCI-P5x cells, without rucaparib) 64.1% | viability ([13]; at 1.25 µM, OCI-C5x cells, with rucaparib 10 µM, 100% = cells with rucaparib alone) 84.8% | viability ([13]; at 1.25 µM, OCI-P5x cells, with rucaparib 20 µM, 100% = cells with rucaparib alone) 72.6% | viability ([13]; at 1.25 µM, OCI-P5x cells, without rucaparib) 60% | viability ([13]; at 5 µM, OCI-C5x cells, with rucaparib 10 µM, 100% = cells with rucaparib alone) 71.1% | viability ([13]; at 5 µM, OCI-C5x cells, without rucaparib) 88.4% | viability ([13]; at 5 µM, OCI-P5x cells, with rucaparib 20 µM, 100% = cells with rucaparib alone) 19.1% | viability ([13]; at 5 µM, OCI-P5x cells, without rucaparib) 17%

Cc1n[nH]c(C)c1Cc1sc2c(c1C(=O)N1C[C@H](O)CO1)c(=O)n(C)c(=O)n2CC(C)C
inactive: outcome [1] | outcome [2] | outcome [3] | outcome [11] | outcome [12] | outcome [6]

Cc1nc(C(=O)NCC(=O)O)c(O)c2ccc(Oc3ccccc3)cc12
7190: cell count [7, 17]
inactive: outcome [1] | outcome [2] | outcome [4] | outcome [5] | outcome [11] | outcome [12] | outcome [6] | fold change [7, 14] 0.947 | z-score [9, 18] -0.0779
0.278: z-score [9, 19]
6810: cell count [7, 16]
0.804: fold change [7, 15]
